Experimental data from PubChem BioAssay.
Activity calls are given as the source filed them.

Columns and labels:
[1] = system: Plasmodium falciparum Sir2 (PF13_0152, Sir2A); assay: pfSir2 binders on small-molecule microarrays, primary screen, biochemical, small-molecule microarray, 635 nm fluorescence (AID 1098); conditions: small-molecule microarray binding, fluorescence 635 nm; higher = more signal;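 note: score merges spot fluorescence intensity with its signal-to-noise ratio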
[2] = small-molecule microarray binders of probe aDKK1, primary screen, biochemical, biotinylated probe, 635/667 nm fluorescence (AID 1099); conditions: higher = more signal;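 note: score merges 667nm spot fluorescence with signal to noise across triplicate slides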
[3] = small-molecule microarray binders of probe aCHRDL2, primary screen, biochemical, biotinylated probe, 635/667 nm fluorescence (AID 1100); conditions: higher = more signal
[4] = splicing luciferase reporter signal modulators, primary screen, spliceosome inhibition project, cell-based, HEK293, splice +/- reporter (AID 1101); conditions: luminescence, 24 h, higher = more signal, called active from +8 up or from −8 down;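 note: HEK293 cells carrying a splicing-competent luciferase reporter gene; test concentration not given here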
[5] = molecular target: Fibroblast growth factor 10 (Homo sapiens) (UniProt O15520); assay: FGF10 binders on small-molecule microarrays, primary screen, biochemical, small-molecule microarray, 635 nm fluorescence (AID 1102); conditions: FGF10 binding, fluorescence 635 nm, higher = more signal
Fibroblast growth factor 10 (Homo sapiens), sequence (O15520 whole entry, looked up): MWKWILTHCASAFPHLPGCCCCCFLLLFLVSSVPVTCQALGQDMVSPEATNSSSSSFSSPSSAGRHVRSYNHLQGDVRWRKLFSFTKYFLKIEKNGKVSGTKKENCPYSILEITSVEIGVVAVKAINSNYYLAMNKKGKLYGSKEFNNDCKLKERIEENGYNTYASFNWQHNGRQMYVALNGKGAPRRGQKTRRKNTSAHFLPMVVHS

[6] = system: glycogen synthase kinase-3 (GSK3A per assay name; protocol says GSK3B); assay: GSK3 binders on small-molecule microarrays, primary screen, biochemical, small-molecule microarray, 635 nm fluorescence, GSK3A (AID 1103); conditions: small-molecule microarray binding, fluorescence 635 nm; higher = more signal; note: the record names both GSK3A and GSK3B
[7] = molecular target: Epidermal growth factor receptor (Homo sapiens) (UniProt P00533); assay: EGFR binders on small-molecule microarrays, primary screen, biochemical, small-molecule microarray, 635 nm fluorescence (AID 1104); conditions: EGFR binding, higher = more signal;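 note: score merges 667 nm emission intensity with spot signal to noise over triplicate slides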
Epidermal growth factor receptor (Homo sapiens), sequence (P00533 whole entry, looked up): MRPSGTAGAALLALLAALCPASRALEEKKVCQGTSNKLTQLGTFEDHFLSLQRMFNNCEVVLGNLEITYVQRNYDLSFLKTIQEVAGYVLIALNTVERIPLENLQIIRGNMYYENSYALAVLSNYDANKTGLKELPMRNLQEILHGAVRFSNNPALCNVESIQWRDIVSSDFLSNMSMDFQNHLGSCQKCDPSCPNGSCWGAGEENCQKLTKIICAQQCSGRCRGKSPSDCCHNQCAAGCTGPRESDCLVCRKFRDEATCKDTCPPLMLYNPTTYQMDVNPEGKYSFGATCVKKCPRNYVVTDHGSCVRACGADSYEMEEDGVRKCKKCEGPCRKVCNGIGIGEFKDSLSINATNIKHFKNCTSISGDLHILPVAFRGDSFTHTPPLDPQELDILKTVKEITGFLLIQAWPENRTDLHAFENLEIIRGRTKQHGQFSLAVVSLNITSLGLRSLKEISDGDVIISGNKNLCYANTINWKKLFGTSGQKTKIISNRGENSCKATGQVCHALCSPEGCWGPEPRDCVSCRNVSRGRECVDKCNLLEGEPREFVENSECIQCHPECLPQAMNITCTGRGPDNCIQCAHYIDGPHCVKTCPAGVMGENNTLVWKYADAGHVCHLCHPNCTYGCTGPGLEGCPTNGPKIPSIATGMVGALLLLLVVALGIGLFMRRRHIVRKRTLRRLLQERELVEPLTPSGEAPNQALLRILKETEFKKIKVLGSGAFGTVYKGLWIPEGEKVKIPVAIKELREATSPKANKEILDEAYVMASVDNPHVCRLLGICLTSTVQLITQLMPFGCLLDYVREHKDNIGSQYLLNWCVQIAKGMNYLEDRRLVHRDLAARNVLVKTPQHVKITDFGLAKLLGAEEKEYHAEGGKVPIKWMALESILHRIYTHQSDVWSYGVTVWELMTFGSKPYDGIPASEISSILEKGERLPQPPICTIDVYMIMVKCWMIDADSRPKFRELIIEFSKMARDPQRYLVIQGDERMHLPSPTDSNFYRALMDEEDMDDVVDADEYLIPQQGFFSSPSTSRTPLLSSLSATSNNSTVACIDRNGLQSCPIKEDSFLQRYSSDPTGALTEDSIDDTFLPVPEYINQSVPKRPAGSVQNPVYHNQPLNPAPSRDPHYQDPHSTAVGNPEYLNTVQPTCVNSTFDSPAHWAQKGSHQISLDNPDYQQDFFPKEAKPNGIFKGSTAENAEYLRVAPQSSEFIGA

[8] = molecular target: Follistatin-related protein 3 (Homo sapiens) (UniProt O95633); assay: FSTL3 binders on small-molecule microarrays, primary screen, biochemical, small-molecule microarray, 635 nm fluorescence (AID 1105); conditions: FSTL3 binding, higher = more signal;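 note: score merges emission near 667 nm and signal to noise per printed spot across three slides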
Follistatin-related protein 3 (Homo sapiens), sequence (O95633 whole entry, looked up): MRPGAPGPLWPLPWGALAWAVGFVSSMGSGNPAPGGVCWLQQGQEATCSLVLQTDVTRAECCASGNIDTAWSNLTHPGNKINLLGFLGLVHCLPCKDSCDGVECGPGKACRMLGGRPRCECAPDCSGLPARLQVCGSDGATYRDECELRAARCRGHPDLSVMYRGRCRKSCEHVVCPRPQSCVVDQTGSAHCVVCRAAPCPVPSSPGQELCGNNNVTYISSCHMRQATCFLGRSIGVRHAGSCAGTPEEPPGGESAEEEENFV

[9] = molecular target: Dickkopf-related protein 1 (Homo sapiens) (UniProt O94907); assay: DKK1 binders on small-molecule microarrays, primary screen, biochemical, small-molecule microarray, 635 nm fluorescence scan (AID 1106); conditions: DKK1 binding, higher = more signal;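 note: score merges emission near 667 nm with signal to noise over three replicate slides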
Dickkopf-related protein 1 (Homo sapiens), sequence (O94907 whole entry, looked up): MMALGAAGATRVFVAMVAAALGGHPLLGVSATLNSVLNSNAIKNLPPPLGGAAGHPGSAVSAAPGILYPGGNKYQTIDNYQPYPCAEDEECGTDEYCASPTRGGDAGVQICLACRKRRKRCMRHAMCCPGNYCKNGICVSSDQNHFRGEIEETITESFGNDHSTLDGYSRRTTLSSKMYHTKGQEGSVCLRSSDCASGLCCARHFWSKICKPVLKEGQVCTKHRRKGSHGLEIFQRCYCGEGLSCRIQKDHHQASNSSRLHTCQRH

[10] = system: Inhibin beta A chain (activin A); assay: INHBA (activin A) binders on microarrays, primary screen, biochemical, small-molecule microarray, 635 nm fluorescence scan (AID 1107); conditions: small-molecule microarray binding, higher = more signal;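 note: mouse activin A protein probed at 4.33 µg/mL on printed slides; score merges bound-protein fluorescence near 667 nm with spot signal-to-noise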
[11] = system: Human papillomavirus type 1a protein E7 (residues 44-93); assay: HPV1a E7 fragment binders on microarrays, primary screen, biochemical, small-molecule microarray, residues 44-93, 635 nm fluorescence (AID 1108); conditions: small-molecule microarray binding, fluorescence 635 nm; higher = more signal;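 note: E7 fragment applied at 1 µg/mL in TBST for 1 h at 4 C; score combines spot fluorescence with its signal to noise ratio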
[12] = modulators of HCV replicon luciferase signal, primary screen, HCV replication inhibitor project, Huh7 cells, luciferase reporter (AID 1109); conditions: 48 h, higher = more signal;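 note: huh7 hepatoma cells harbouring a luciferase neomycin HCV replicon reporter; luciferase luminescence as measure of HCV replicon replication; test concentration not given here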
[13] = molecular target: Left-right determination factor 2 (Homo sapiens) (UniProt O00292); assay: LEFTY2 binders on small-molecule microarrays, primary screen, biochemical, small-molecule microarray, 635 nm fluorescence scan (AID 1110); conditions: LEFTY2 binding, higher = more signal
Left-right determination factor 2 (Homo sapiens), sequence (O00292 whole entry, looked up): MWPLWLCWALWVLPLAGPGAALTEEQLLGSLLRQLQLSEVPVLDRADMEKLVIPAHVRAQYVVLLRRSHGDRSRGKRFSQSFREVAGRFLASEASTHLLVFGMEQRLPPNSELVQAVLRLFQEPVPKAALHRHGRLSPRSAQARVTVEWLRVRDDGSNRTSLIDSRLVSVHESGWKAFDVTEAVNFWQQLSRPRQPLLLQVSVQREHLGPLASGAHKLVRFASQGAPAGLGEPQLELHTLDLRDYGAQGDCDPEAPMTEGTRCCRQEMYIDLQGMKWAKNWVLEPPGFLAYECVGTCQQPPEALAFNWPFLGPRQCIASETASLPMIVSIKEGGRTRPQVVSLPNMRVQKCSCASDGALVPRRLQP

[14] = molecular target: Calmodulin-1 (Homo sapiens) (UniProt P0DP23); assay: CALM1 binders on microarrays, EGTA buffer, profiling panel, biochemical, small-molecule microarray, Cy5-labelled CALM1 (AID 1111); conditions: Cy5-CALM1 binding fluorescence, higher = more signal;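 note: labelled calmodulin applied in Tris saline Tween buffer holding calcium plus EGTA and DTT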
[15] = molecular target: Calmodulin-1 (Homo sapiens) (UniProt P0DP23); assay: calcium-bound CALM1 binders on microarrays, profiling panel, artefact control for SMM control-protein annotation, biochemical, small-molecule microarray, Cy5-labelled CALM1, plus calcium (AID 1112); conditions: Cy5-CALM1 binding fluorescence, higher = more signal;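 note: score merges spot fluorescence with signal to noise from triplicate slides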
[16] = small-molecule microarray binders of probe aWnt5a, primary screen, biochemical, biotinylated probe, 635/667 nm fluorescence (AID 1113); conditions: higher = more signal;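 note: score merges 667 nm fluorescence intensity with signal-to-noise per printed feature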
[17] = small-molecule microarray binders of probe aShh, primary screen, biochemical, biotinylated probe, 635/667 nm fluorescence (AID 1114); conditions: higher = more signal;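 note: probe is biotin-labelled aShh protein from a stem cell growth factor screen; measures binding of labelled protein to compounds printed on the slide; score merges feature fluorescence at 667 nm with signal-to-noise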
[18] = small-molecule microarray binders of probe aNog, primary screen, biochemical, biotinylated probe, 635/667 nm fluorescence (AID 1115); conditions: higher = more signal;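 note: probe is biotinylated aNog protein used at 0.15 µg/mL for 1 h at 4 C; z-score combines 667 nm fluorescence of each spot with its signal to noise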
[19] = molecular target: Torsin-1A-interacting protein 1 (Homo sapiens) (UniProt Q5JTV8); assay: LAP1 binders from COS7 cell lysate, primary screen, small-molecule microarray, 635/667 nm fluorescence (AID 1116); conditions: COS7-hLAP1 lysate binding, 635 nm fluorescence, higher = more signal
Torsin-1A-interacting protein 1 (Homo sapiens), sequence (Q5JTV8 whole entry, looked up): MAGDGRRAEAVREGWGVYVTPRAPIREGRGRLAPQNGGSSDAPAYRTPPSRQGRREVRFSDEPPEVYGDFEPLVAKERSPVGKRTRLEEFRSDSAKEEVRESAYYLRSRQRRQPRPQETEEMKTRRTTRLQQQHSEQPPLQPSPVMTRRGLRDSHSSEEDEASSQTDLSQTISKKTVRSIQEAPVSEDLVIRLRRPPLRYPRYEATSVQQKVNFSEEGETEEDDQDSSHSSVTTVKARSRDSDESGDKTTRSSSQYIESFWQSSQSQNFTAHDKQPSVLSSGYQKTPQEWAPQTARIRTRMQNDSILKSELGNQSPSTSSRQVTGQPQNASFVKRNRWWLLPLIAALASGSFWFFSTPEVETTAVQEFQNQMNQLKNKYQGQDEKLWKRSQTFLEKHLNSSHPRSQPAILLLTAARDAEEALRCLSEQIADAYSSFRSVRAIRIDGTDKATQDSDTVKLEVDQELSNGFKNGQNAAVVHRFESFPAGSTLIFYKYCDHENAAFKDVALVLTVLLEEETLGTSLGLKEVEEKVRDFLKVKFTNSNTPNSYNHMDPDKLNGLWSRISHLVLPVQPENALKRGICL

[20] = molecular target: Alpha-bungarotoxin (Bungarus multicinctus) (UniProt P60615); assay: alpha-bungarotoxin binders on microarray, profiling panel, artefact control for SMM control protein annotation, biochemical, small-molecule microarray, Alexa647 label, 635/667 nm fluorescence (AID 1117); conditions: alpha-BTX-A647 binding fluorescence, higher = more signal
Alpha-bungarotoxin (Bungarus multicinctus), sequence (P60615 whole entry, looked up): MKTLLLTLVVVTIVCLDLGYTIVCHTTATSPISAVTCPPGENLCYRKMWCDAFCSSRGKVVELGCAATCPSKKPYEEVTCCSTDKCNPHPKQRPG

Compound	composite z-score [1]	composite z-score [2]	composite z-score [3]	z-score [4]	composite z-score [5]	composite z-score [6]	composite z-score [7]	composite z-score [8]	composite z-score [9]	composite z-score [10]	composite z-score [11]	z-score [12]	composite z-score [13]	composite z-score [14]	composite z-score [15]	composite z-score [16]	composite z-score [17]	composite z-score [18]	composite z-score [19]	composite z-score [20]
COC(=O)[C@@]1(Cc2ccc(F)cc2)[C@H]2c3cc(C(=O)N(C)C)n(Cc4cc(C)n(C)n4)c3C[C@H]2CN1C(=O)c1ccccc1	1.16	1.2	1.19	-1.99 (inactive)	1.17	0.716	-0.0733	0.386	0.0455	0.609	0.923	0.107	-0.476	2.43	0.669	0.418	-0.0324	1.82	2.58	0.42
CC(=CC1CCCCC1)[C@@H](NC(=O)c1cccnc1)c1ccc(-c2ccccc2)cc1	-0.178	-0.0066	0.849	0.772 (inactive)	-0.599	-1.11	-0.419	-0.195	-0.44	0.679	0.0493	-2.14	-0.405	0.139	0.735	-0.13	-0.0403	0.747	-0.217	-0.124
O=c1cccc(-c2ccccc2Cl)o1	-0.462	-0.0639	-0.456	0.477 (inactive)	0.425	0.0083	0.0031	-0.0893	0.157	0.747	0.201	-0.143	-0.12	-0.559	-0.503	-0.124	0.0952	-0.593	0.21	-0.183
CC(C)[C@@H](C(=O)O)n1cc(C2(O)CCCCC2)nn1	0.221	-0.184	-0.55	-0.291 (inactive)	0.928	1.09	0.15	0.457	0.301	-0.352	0.875	-0.465	0.21	0.539	0.0141	-0.201	-0.0738	-0.0809	0.563	0.184
COC(=O)[C@@]1(Cc2ccc(OC)cc2)[C@H]2c3cc(C(=O)N4CCCC4)n(CCCNc4ncc(C(F)(F)F)cc4Cl)c3C[C@H]2CN1C(=O)c1ccccc1	0.596	1.63	0.941	-2.98 (inactive)	0.595	0.673	0.659	0.95	0.244	1.11	0.958	-2.32	0.0792	1.33	0.74	0.901	0.76	-0.447	-0.0323	0.884
CC(c1ccccc1)C(O)C1C=CC2C(=O)N(C)C(=O)C2N1NC(=O)OC(C)(C)C (stereo not given)	1.16	0.354	0.488	1.18 (inactive)	1.02	1.28	0.469	0.907	0.237	0.633	0.664	0.658	-0.0606	2.55	0.265	0.0377	-0.273	1.54	2.11	1.29
CC(C)[Si](C#C[Si](C(C)C)(C(C)C)C(C)C)(O[C@H](C)c1cn(Cc2ccccc2)nn1)C(C)C	0.733	-0.0531	-0.252	-0.9 (inactive)	0.584	0.856	0.361	0.688	0.0811	-0.353	1.2	0.16	0.409	0.634	0.142	-0.0893	-0.221	-0.33	0.182	0.717
COCCOC(=O)N1C(=O)[C@@]2(c3cc(C#CCCO)ccc31)[C@H](c1ccc(O)cc1)N1[C@H](c3ccccc3)[C@H](c3ccccc3)OC(=O)[C@H]1[C@@H]2C(=O)N1CCN(c2ncccn2)CC1	1.71	-0.365	-0.0062	-0.0232 (inactive)	1.11	1.31	0.36	0.899	0.417	1.29	1.17	-0.305	0.613	1.42	0.374	0.594	0.918	2.56	1.68	1.47
[N-]=[N+]=NCc1ccccc1[C@@H]1OC(c2ccc(OCCCO)cc2)=N[C@]1(CCS(=O)(=O)c1ccccc1)C(N)=O	1.32	0.775	1.01	0.25 (inactive)	1.6	1.32	0.588	1.41	1.47	1.3	1.5	1.35	0.767	0.731	0.242	0.164	0.5	0.769	1.81	2.19
O[C@@H](Cc1ccccc1)[C@@H](/C=C/C1CC1)NCc1cccc(Cl)c1	1.2	0.081	1.31	-0.944 (inactive)	-1.46	-0.638	-1.14	-0.78	-1.61	0.157	-0.597	-4.47	-1.4	-0.863	-0.133	-0.197	-0.206	-0.402	-0.737	-0.801
O=C1O[C@@H](c2ccccc2)[C@@H](c2ccccc2)N2[C@@H](c3ccccc3OCCO)[C@]3(C(=O)Nc4ccc(C#CC5(O)CCCCCC5)cc43)[C@@H](C(=O)N3CCN(c4ncccn4)CC3)[C@H]12	0.448	-0.125	0.304	-0.562 (inactive)	0.878	1.06	0.301	0.463	0.439	-0.431	1.38	-2.29	0.409	0.586	0.671	-0.0165	-0.0234	0.118	1.5	0.894
